Compounds with a hit are over-represented: about 3.5% of the library has one in this group of screens.
MITF primary: human MITF inhibition, primary screen. AlphaScreen MITF homodimerization, bead proximity signal. actives 0.91% (n = 650,000). inhibition, % at 2.6 µM. O75030. AID 1259374; in the data active means inhibition above about 50%;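 further: 0% = vehicle wells with protein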
GPR151 ag: human GPR151 activation; activation, % at 11.2 µM; Q8TDV0; actives 1% (n = 650,000); PathHunter beta-arrestin GPR151 cells, luminescence; AID 1508602; in the data active means activation above about 4.9%;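 further: 0% = median of compound wells and 100% = cells with positive control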
Target sequence (Q8TDV0 whole entry, looked up): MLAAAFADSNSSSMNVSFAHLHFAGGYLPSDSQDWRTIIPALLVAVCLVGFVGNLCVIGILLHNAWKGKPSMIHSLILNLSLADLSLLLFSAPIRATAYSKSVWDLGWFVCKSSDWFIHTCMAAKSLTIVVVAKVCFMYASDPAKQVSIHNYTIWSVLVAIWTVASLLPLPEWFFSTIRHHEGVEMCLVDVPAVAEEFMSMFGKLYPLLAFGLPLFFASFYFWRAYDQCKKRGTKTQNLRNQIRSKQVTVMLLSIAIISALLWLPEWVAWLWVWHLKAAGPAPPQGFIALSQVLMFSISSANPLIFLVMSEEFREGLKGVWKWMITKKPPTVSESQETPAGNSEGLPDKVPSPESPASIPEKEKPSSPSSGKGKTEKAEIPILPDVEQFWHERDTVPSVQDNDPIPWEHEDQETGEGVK
TEAD-YAP inh: TEAD-YAP interaction inhibition | actives 1.4% (n = 640,000) | HEK-TIYL cells, TEAD-Gal4/YAP UAS-luciferase luminescence | inhibition, % at 9.12 µM; in the data active means inhibition above about 32%;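 further: 0% = median of test compound wells and 100% = reference inhibitor wells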
FBW7 act: human FBW7 E3 ligase activation, primary screen; AlphaScreen FBW7–phospho-cyclin E peptide binding, activator screen; normalized activity (activation), % at 26.1 µM; actives 0.13% (n = 650,000); AID 1259310; in the data active means normalized activity above about 1.9%;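 further: purified mutant Fbw7 with reduced substrate affinity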
GPR151 conf act: human GPR151 activation, confirmation screen; shares compounds with GPR151 ag; 6,700 tested, under 10 active; activation, % at 11.2 µM; GPR151 PathHunter beta-arrestin cells, luminescence, 90 min; % of EA-reagent control over plate median; AID 1508609;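 active means mean percent activation across replicates above the confirmation screen cutoff of 4.91%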
GPR119 counter: GPR119 activation, counter-screen for GPR151 activators; AID 1508611; actives 0.3% (n = 6,700); activation, % at 11.2 µM; shares compounds with GPR151 ag; GPR119 PathHunter beta-arrestin cells, luminescence, 90 min; 0 = compound-well median, 100 = enzyme-acceptor control;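 active means mean percent activation in the counterscreen above 29.09%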;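 further: counterscreen on off-target GPR119 to flag nonselective hits from the GPR151 activator screen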
Numbers without * were called inactive.

CC(C)OCCCNCc1c(C(=O)O)n(Cc2ccccc2)c2ccccc12 was read as MITF primary 3.1, GPR151 ag 0.2, TEAD-YAP inh 8.5 and FBW7 act 0.8.
Cc1nc2ccc(N/C=C3\C(=O)C(C)(C)Oc4ccc5ccc(=O)oc5c43)cc2s1 was read as MITF primary 1.5, GPR151 ag 5.8*, TEAD-YAP inh -9.8, FBW7 act -0.1, GPR151 conf act 0.8 and GPR119 counter 5.0.
O=C1NC2(CCN(Cc3ccc4nccnc4c3)CC2)Oc2ccccc21 was read as MITF primary -4.8, GPR151 ag 5.0*, TEAD-YAP inh 4.0, FBW7 act 0.3, GPR151 conf act -0.8 and GPR119 counter -11.5.
`COc1cccc(C(=O)Oc2coc(CSc3nnc(NC(C)=O)s3)cc2=O)c1` gave MITF primary -5.1, GPR151 ag -0.6, TEAD-YAP inh -2.1 and FBW7 act -0.1.
`CCOC(=O)c1c(C)oc2nc(CCl)[nH]c(=O)c12` gave MITF primary -3.6, GPR151 ag 12.0*, TEAD-YAP inh 4.5, FBW7 act 0.1, GPR151 conf act -0.7 and GPR119 counter -9.2.
Cc1ccn(CCC(N)=O)n1 was read as MITF primary -0.7, GPR151 ag -0.2, TEAD-YAP inh 6.7 and FBW7 act 0.6.
Screening CCC(=O)Nc1sc2c(c1C(=O)Nc1ccc(OC)cc1)CCC(C(C)(C)C)C2 (centres undefined) returned MITF primary 1.4, GPR151 ag 8.8*, TEAD-YAP inh -1.1, FBW7 act 0.0, GPR151 conf act -1.5 and GPR119 counter -11.0.
`CCOc1ccc(Cc2cnc(N)s2)cc1` gave MITF primary 12.1, GPR151 ag -0.2, TEAD-YAP inh 7.0 and FBW7 act 1.4.
For CCOCCCNC(=O)C(NC(=O)C1CCC(=O)N1)c1ccccc1 (centres undefined) the results were MITF primary -11.5, GPR151 ag 5.6*, TEAD-YAP inh -2.3, FBW7 act 0.0, GPR151 conf act 0.2 and GPR119 counter 16.1.
Screening NCc1cccc(CNC(=O)c2c[nH]c3cc(-c4cn[nH]c4)ccc23)c1 returned MITF primary -10.6, GPR151 ag 5.1*, TEAD-YAP inh -11.5, FBW7 act -0.3, GPR151 conf act -1.6 and GPR119 counter -7.4.
Screening CC1=C(C(=O)NC2CCCCC2)C2(CCCCC2)OC1=O returned MITF primary 3.2, GPR151 ag 6.2*, TEAD-YAP inh -5.6, FBW7 act -0.1, GPR151 conf act 0.0 and GPR119 counter -9.2.
For CSc1ccccc1NC(=O)CN(C)CC(=O)Nc1ccc(C(N)=O)cc1 the results were MITF primary 14.3, GPR151 ag 0.7, TEAD-YAP inh -3.6 and FBW7 act 0.1.
`C1=CCC(CN2CCN(C3CCCC3)CC2)CC1` (centres undefined) gave MITF primary 32.8, GPR151 ag 5.1*, TEAD-YAP inh -5.8, FBW7 act 0.0, GPR151 conf act 0.8 and GPR119 counter 13.2.
Screening CCN1C(=O)[C@H]2[C@H]3[C@H](O)[C@H](O)C/C(=N\NC(=O)OCc4ccccc4)[C@@H]3CC[C@H]2C1=O returned MITF primary 8.8, GPR151 ag 5.0*, FBW7 act -0.1, GPR151 conf act 0.4 and GPR119 counter 8.4.
For CCOc1ccc(N(CC)C(=O)C(=O)Nc2ccc3nc4n(c(=O)c3c2)CCCCC4)cc1 the results were MITF primary 11.9, GPR151 ag 11.0*, TEAD-YAP inh 8.4, FBW7 act 1.1, GPR151 conf act 0.7 and GPR119 counter 5.4.
CC1=C(C(=O)OCc2ccccc2)C(c2cccc(O)c2)C2=C(CC(C)(C)CC2=O)N1 (centres undefined) was read as MITF primary 3.0, GPR151 ag -1.0, TEAD-YAP inh -2.1 and FBW7 act 0.2.
Screening COc1ccccc1N(C)S(=O)(=O)c1ccc(C(=O)Oc2ccc(C(C)=O)cc2)cc1 returned MITF primary 11.7, GPR151 ag -0.5, TEAD-YAP inh 5.7 and FBW7 act 0.2.
Screening CCOc1ccccc1NC(=O)c1c(N)sc2c1CCCC2 returned MITF primary -22.4, GPR151 ag 0.0, TEAD-YAP inh 14.7 and FBW7 act -0.1.

Assay outcomes as filed in PubChem BioAssay.
